{"source": "PubChem BioAssay AID1645856", "about": "(Buhrlage Lab, Dana-Farber Cancer Institute and Novartis …, 2021)", "note": "Screen size: about 47,000 compounds; about 510 (1.1%) were called active. Shown is part of a subset that was picked to be rich in actives. A number with no mark means an inactive call. Rule as the data show it: active = inhibition above about 30%; inactive = the rest.", "data": [{"biological_target": "Ubiquitin carboxyl-terminal hydrolase 10 (Homo sapiens) (UniProt Q14694)", "sequence (Q14694 whole entry, looked up)": "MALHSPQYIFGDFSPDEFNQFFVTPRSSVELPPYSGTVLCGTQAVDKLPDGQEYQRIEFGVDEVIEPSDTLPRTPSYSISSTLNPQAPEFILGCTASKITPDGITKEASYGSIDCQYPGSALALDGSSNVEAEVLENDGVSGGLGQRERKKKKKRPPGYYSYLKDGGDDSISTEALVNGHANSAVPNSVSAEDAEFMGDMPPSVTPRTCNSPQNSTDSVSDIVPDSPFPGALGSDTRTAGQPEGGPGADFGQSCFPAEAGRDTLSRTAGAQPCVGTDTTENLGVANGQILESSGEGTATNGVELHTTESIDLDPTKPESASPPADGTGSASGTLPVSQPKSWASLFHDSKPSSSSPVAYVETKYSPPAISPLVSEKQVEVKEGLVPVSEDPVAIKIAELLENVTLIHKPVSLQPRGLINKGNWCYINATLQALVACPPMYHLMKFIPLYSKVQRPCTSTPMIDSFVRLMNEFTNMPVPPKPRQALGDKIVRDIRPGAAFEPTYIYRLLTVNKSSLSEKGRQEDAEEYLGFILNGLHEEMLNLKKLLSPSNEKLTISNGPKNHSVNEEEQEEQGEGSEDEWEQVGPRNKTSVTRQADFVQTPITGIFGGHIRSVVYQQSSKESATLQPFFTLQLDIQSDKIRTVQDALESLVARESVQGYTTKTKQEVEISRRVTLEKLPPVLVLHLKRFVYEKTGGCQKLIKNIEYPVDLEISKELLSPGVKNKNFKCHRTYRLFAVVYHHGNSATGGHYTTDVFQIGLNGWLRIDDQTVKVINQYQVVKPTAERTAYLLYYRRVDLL", "assay": "inhibitors of human USP10 deubiquitinase (AID 1645856)", "details": "purified USP10, Ub-rhodamine fluorescence, 60 min; at 20 µM; stronger effect = higher value", "values": [{"compound": "Cc1ccc(CC(=O)N2CCCC(c3ccncn3)C2)s1", "note": "(stereo not given)", "inhibition": "-2.71%"}, {"compound": "COc1ccc(CCNC(=O)CCCn2c(=O)c3ccccc3n(CC(=O)OCc3ccccc3)c2=O)cc1OC", "inhibition": "12.7%"}, {"compound": "O=C(NC1CCCC1)c1cc(-c2cccnc2)n(-c2ccc(F)cc2)n1", "inhibition": "1.77%"}, {"compound": "CNc1ccc(-c2noc([C@@H]3CCCN3C3CCN(C)CC3)n2)cn1", "inhibition": "-0.38%"}, {"compound": "COc1ccccc1C(=O)Nc1cccc(Oc2ccccc2)c1", "inhibition": "11.9%"}, {"compound": "CN1c2ccccc2O[C@@H]2CC[C@@H](NC(=O)Cn3cccn3)[C@@H](O)[C@@H]21", "inhibition": "0.781%"}, {"compound": "Cc1ccc2[nH]c(=O)c(CN(CC3COCCO3)C(=O)Nc3ccccc3C)cc2c1", "note": "(stereo not given)", "inhibition": "-0.00505%"}, {"compound": "CC(C)NC(=O)c1cc(-c2cnc(-c3ccnn3C)nc2)cn1CC1CC1", "inhibition": "-0.689%"}, {"compound": "CC(c1ccncc1)n1nccc1NC(=O)c1cccnc1Sc1ccccc1", "note": "(stereo not given)", "inhibition": "-7.87%"}, {"compound": "CCOc1ccc(NC(=O)Cn2cc(C(=O)c3ccc(Cl)cc3)c(=O)c3cc(OC)ccc32)cc1", "inhibition": "27%"}, {"compound": "Cc1nn(-c2ccc(F)cc2)c(C)c1S(=O)(=O)NC1CC1", "inhibition": "-2.46%"}, {"compound": "O=C(NCC1CCCO1)c1ccccc1N1C(=O)[C@@H]2Cc3c([nH]c4ccccc34)C(c3cccc(Cl)c3)N2C1=O", "note": "(stereo not given in full)", "inhibition": "-2.66%"}, {"compound": "O=C1c2ccccc2C2c3[nH]c4ccccc4c3C(c3ccc(F)cc3)CN12", "note": "(stereo not given)", "inhibition": "-4.15%"}, {"compound": "COc1cccc(C2c3[nH]c4ccccc4c3C[C@@H]3C(=O)N(CC4CCCO4)CC(=O)N23)c1", "note": "(stereo not given in full)", "inhibition": "-6.67%"}, {"compound": "O=C(Nc1nnc(-c2cccc([N+](=O)[O-])c2)o1)C1CCN(S(=O)(=O)c2ccc3c(c2)CCC3)CC1", "inhibition": "46.7% (active)"}, {"compound": "CC(CN1CCOCC1)OC(=O)c1ccc(C(C)(C)C)cc1", "note": "(stereo not given)", "inhibition": "0.0972%"}, {"compound": "Cc1ccc(CN2C(=O)C(CC(=O)Nc3ccccc3F)n3c2nc2ccccc23)cc1", "note": "(stereo not given)", "inhibition": "6.51%"}, {"compound": "Oc1cccc2nc3c(O)cccc3nc12", "inhibition": "41.5% (active)"}, {"compound": "CCCCCCSc1ncnc2c1sc1nc(-c3ccccc3)c3c(c12)CC(C)(C)OC3", "inhibition": "-3.17%"}, {"compound": "Cc1ccc(Cn2cc(-c3noc(-c4ccccn4)n3)nn2)cc1", "inhibition": "7.3%"}, {"compound": "CCOc1cccc(C2CC(=O)Nc3c2c(C)nn3-c2nncc(-c3ccc(F)cc3)n2)c1", "note": "(stereo not given)", "inhibition": "4.17%"}, {"compound": "O=S(=O)(Nc1cccc(O)c1)c1ccc2oc3ccc(S(=O)(=O)Nc4cccc(O)c4)cc3c2c1", "inhibition": "54.6% (active)"}, {"compound": "Cc1ncccc1Oc1nccnc1C1CCNCC1", "inhibition": "0.116%"}, {"compound": "O=C(O)C1CCCN1C1=NS(=O)(=O)c2ccccc21", "note": "(stereo not given)", "inhibition": "0.971%"}, {"compound": "Cc1noc(C)c1COc1cccc(C(=O)NC(C)c2cc3ccccc3o2)c1", "note": "(stereo not given)", "inhibition": "-0.528%"}, {"compound": "COc1cccc(CNC(=O)c2nnn(CC(=O)Nc3cc(C)ccc3C)c2N)c1", "inhibition": "29.8%"}, {"compound": "Cc1cc(Cl)cc(C)c1OCC(=O)NC1CCCc2ccccc21", "note": "(stereo not given)", "inhibition": "-1.09%"}, {"compound": "Cc1ccccc1CNC(=O)Cn1c(=O)ccn(Cc2ccc(F)cc2)c1=O", "inhibition": "0.832%"}, {"compound": "CCOc1c(C)cnc2c1c(=O)n(CC(=O)N1CCC(C)CC1)c(=O)n2C", "inhibition": "-3.58%"}, {"compound": "O=C(NC1CCCC1)c1ccc(N2CCOc3ccccc32)s1", "inhibition": "0.616%"}, {"compound": "Cn1c(=O)[nH]c(=O)c2c1nc(N1CCCCCC1)n2CCCSc1nc2ccccc2s1", "inhibition": "20.1%"}, {"compound": "O=C(Nc1ccc(Cl)cc1F)c1cc(-c2ccccn2)n[nH]1", "inhibition": "10.2%"}, {"compound": "COc1cccc(CCN2CCOc3nc4c(C)cccc4cc3C2)c1OC", "inhibition": "1.85%"}, {"compound": "Cc1c(S(=O)(=O)Nc2ccc(F)cc2)cc(C(=O)N2CCCCC2)n1C", "inhibition": "1.47%"}, {"compound": "O=C(Cn1cccc(-c2nc(-c3ccccc3)no2)c1=O)Nc1ccccc1F", "inhibition": "-5.7%"}, {"compound": "CC(C)C(NS(=O)(=O)c1ccc(Cl)cc1)C(=O)OCC(=O)C12CC3CC(CC(C3)C1)C2", "note": "(stereo not given)", "inhibition": "3.82%"}, {"compound": "O=C(Oc1ccc(Oc2ccccc2)cc1)c1ccc([N+](=O)[O-])cc1", "inhibition": "7.41%"}, {"compound": "CC(C)CC1NC(=O)C2(CCN(C(=O)Nc3ccc(Cl)c(Cl)c3)CC2)NC1=O", "note": "(stereo not given)", "inhibition": "1.3%"}, {"compound": "O=C(c1ccc(N2CCCCC2)nn1)N(Cc1ccccc1)c1ccccn1", "inhibition": "-1.8%"}, {"compound": "COc1cccc(NC(=O)C(Sc2cccc(NC(=O)c3ccccc3F)c2)c2ccccc2)c1", "note": "(stereo not given)", "inhibition": "32.4% (active)"}, {"compound": "CCN1C(=O)[C@H]2CN(C(C)=O)C[C@H]2C12CCN(C(=O)NCCc1ccc(OC)cc1)CC2", "inhibition": "0.803%"}, {"compound": "CC(C)n1c(C2CCN(C(=O)Nc3ccc4c(c3)CCC4)C2)nc2ccncc21", "note": "(stereo not given)", "inhibition": "2.17%"}, {"compound": "CN1Cc2cccc(C(=O)N(C)c3nc4c(s3)CCc3occc3-4)c2C1=O", "inhibition": "-0.411%"}, {"compound": "Cc1ccc(NC(=O)COC(=O)C2CC(=O)N(c3cccc(C)c3C)C2)cc1", "note": "(stereo not given)", "inhibition": "-7.32%"}, {"compound": "CC(C)CC(=O)Nc1ccc(-c2nc3ncccc3o2)cc1", "inhibition": "1.25%"}, {"compound": "COc1ccc(C2CC(=O)c3cnc(NCC4CCCO4)nc3C2)cc1", "note": "(stereo not given)", "inhibition": "-0.196%"}, {"compound": "N#Cc1ccccc1Cn1c(=O)n(CCCC(=O)NCc2ccc(F)cc2)c(=O)c2ccccc21", "inhibition": "34% (active)"}, {"compound": "COc1cc(Cl)c(NC(=O)c2cc(-c3ccccn3)n[nH]2)c(OC)c1", "inhibition": "38% (active)"}, {"compound": "Cc1ccc(CC(=O)N2CCN(C(=O)c3cc(-c4ccccn4)n[nH]3)CC2)cc1", "inhibition": "-1.22%"}, {"compound": "CC(=O)Nc1sc2c(c1C(c1cccc(F)c1)N1CCN(CCO)CC1)CCCC2", "note": "(stereo not given)", "inhibition": "-5.42%"}, {"compound": "Cc1cc(C(=O)N2CCCCC2c2nncn2CC2CC2)nn1C", "note": "(stereo not given)", "inhibition": "1.03%"}, {"compound": "O=S(=O)(c1cc(-c2nnc(C3CC3)o2)co1)N1CCCCC1", "inhibition": "-3.39%"}, {"compound": "COc1ccc(C(O)Cc2nc3ccccc3n2Cc2ccc(Cl)cc2)cc1", "note": "(stereo not given)", "inhibition": "1.15%"}, {"compound": "COc1ccc(NC(=O)CSc2cn(CC(=O)N3CCCC3)c3ccccc23)cc1", "inhibition": "1.6%"}, {"compound": "CCOC(=O)C1CCN(C(c2cccnc2)c2c(NC(C)=O)sc3c2CCCC3)CC1", "note": "(stereo not given)", "inhibition": "-3.05%"}, {"compound": "COc1ccc(CC(=O)N2CCC3(C2)C(=O)N(C)c2ccccc23)cc1", "note": "(stereo not given)", "inhibition": "-4.15%"}, {"compound": "Cc1ccc(S(=O)(=O)N2CCC(c3nc(C(=O)N(C)C)c(C)o3)CC2)cc1C", "inhibition": "-0.0972%"}, {"compound": "O=C(NCC1CCCO1)c1[nH]c2ccccc2c1Sc1ccc(Cl)cc1", "note": "(stereo not given)", "inhibition": "0.402%"}, {"compound": "CC1(C)Cc2c(c(-c3ccco3)nc3sc4c(SCCCc5ccccc5)ncnc4c23)CO1", "inhibition": "58.4% (active)"}, {"compound": "O=C(NCCc1ccccc1)c1ccc2c(=O)n(Cc3ccco3)c(=O)n(Cc3cccc([N+](=O)[O-])c3)c2c1", "inhibition": "73.1% (active)"}, {"compound": "O=C1CC(c2ccc(OCc3ccccc3)cc2)c2sccc2N1", "note": "(stereo not given)", "inhibition": "2.63%"}, {"compound": "O=C(CCCn1c(=O)c2ccccc2n(Cc2ccccc2F)c1=O)NC1CCCC1", "inhibition": "8.78%"}, {"compound": "Fc1ccccc1CSc1nnc(C2CCNCC2)o1", "inhibition": "-2.32%"}, {"compound": "CC(C)Cn1cnc2nc(CSc3ccccc3NC(=O)Nc3ccccc3)cc(=O)n21", "inhibition": "2.5%"}, {"compound": "Cc1cccc(Nc2nc(N3CCOCC3)nc3c2cnn3C)c1", "inhibition": "-3.81%"}, {"compound": "Cc1ccc(C2c3[nH]c4ccccc4c3C[C@H]3C(=O)N(c4ccccc4C(=O)NC4CCCCC4)C(=O)N23)cc1", "note": "(stereo not given in full)", "inhibition": "-9.46%"}, {"compound": "COc1cc(-c2nc(CC(=O)NCCc3c[nH]c4ccc(F)cc34)cs2)cc(OC)c1OC", "inhibition": "-1.95%"}, {"compound": "COc1ccc(-c2cc(C(=O)Nc3ncc(C)s3)c3ccccc3n2)cc1OC", "inhibition": "-3.26%"}, {"compound": "Cc1ccc(NC(=O)Cc2sc(Nc3ccc(C)cc3)nc2O)cc1", "inhibition": "25.6%"}, {"compound": "O=C(CN1CCCN(c2cc(-c3ccc(N4CCOCC4)cc3)ncn2)CC1)N1CCOCC1", "inhibition": "-2.74%"}, {"compound": "Cc1noc(C)c1C1CCCN1C(=O)c1c(F)cccc1F", "note": "(stereo not given)", "inhibition": "2.21%"}, {"compound": "Cc1cc(F)ccc1NC(=O)c1cc(C2CC2)n2nccc2n1", "inhibition": "-3.56%"}, {"compound": "CCC(C(=O)NC1CCCC1)N(C(=O)Cn1nnc(-c2ccc(C)cc2)n1)c1cccc(O)c1", "note": "(stereo not given)", "inhibition": "1.22%"}, {"compound": "O=S(=O)(c1cccc2nonc12)N1CCC(n2cccc2)CC1", "inhibition": "-1.8%"}, {"compound": "C=C1CCC2[C@](C)(CCC[C@]2(C)C(=O)OC)[C@H]1CCc1ccoc1CNCC(=O)O", "note": "(stereo not given in full)", "inhibition": "3.42%"}, {"compound": "COc1ccc(OC)c(NC(=O)CN2CCc3ccccc32)c1", "inhibition": "0.258%"}, {"compound": "CC(C)N1CCN(S(=O)(=O)c2cc(-c3nnc(C4CC4)o3)co2)CC1", "inhibition": "-5.2%"}, {"compound": "O=C(Cn1c(=O)n(Cc2ccc3c(c2)OCO3)c(=O)c2ccccc21)NCc1ccco1", "inhibition": "25.6%"}, {"compound": "Cc1cccc(-c2nnc(-c3cccc(S(=O)(=O)N4CCCC4)c3)o2)c1", "inhibition": "3.94%"}, {"compound": "Cc1ccc(CNC(=O)CCCn2c(=O)c3sccc3n(CC(=O)OCc3ccccc3)c2=O)cc1", "inhibition": "53.7% (active)"}, {"compound": "COc1ccc(NS(=O)(=O)c2cc(NC(=O)COc3ccccc3F)ccc2OC)cc1", "inhibition": "3.65%"}, {"compound": "Cc1cc(=O)n(CC(=O)Nc2ccc3c(c2)OCO3)c2c1c(-c1ccccc1)nn2-c1ccccc1", "inhibition": "25%"}, {"compound": "Cc1ccc(C2N=C(N3CCCCC3)Nc3nc(C)cc(=O)n32)cc1", "note": "(stereo not given)", "inhibition": "-10.2%"}, {"compound": "NC(=O)CCC(=O)N[C@H]1C[C@H]2CN(Cc3ccccc3)c3ccccc3CN2C1", "inhibition": "-7.81%"}, {"compound": "CN(C)c1nc(C2CCN(C(=O)c3ccccc3)CC2)cn2nccc12", "inhibition": "-1.26%"}]}]}
